Laboratory results taken from PubChem BioAssay AID504834 (National Center for Advancing Translational Sciences (NCATS), 2011).
Screen size: about 320,000 compounds; about 22,000 (6.9%) were called active. About 27% were inconclusive and are not listed. The entries come from a sample that favours actives as a whole. Values without a mark were called inactive. The call rests on the fitted dose curve; in most records, active means well fitted inhibition curve with a large enough effect; inconclusive means small, poorly fitted or top-dose-only effect, or another doubt; inactive means no such curve, though single readings can be large or run the other way.

Assay: Primary qHTS for delayed death inhibitors of the malarial parasite plastid, 96 hour incubation
Settings: P. falciparum luciferase reporter growth; series mostly up to 28.7 µM; activity change, negative = inhibition: at the top concentration
How it was run: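 P. falciparum expressing integrated firefly luciferase, in erythrocytes at 2% hematocrit, 0.05% parasitemia, incubated with compounds 96 h at 37 C, 5% CO2. Growth inhibition read as loss of luminescence; two-generation exposure targets delayed-death apicoplast inhibitors.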
On the % scale 0 is the no-effect control and ±100 the full control effect; potency means the concentration at half of the fitted maximal effect.

Row | Compound | activity change, negative = inhibition [%] | Potency
1 | O=C1N[C@@H](Cc2ccccc2)C(=O)N2[C@H]1C[C@]1(Br)c3ccccc3N(S(=O)(=O)c3ccccc3)[C@H]21 | -39.5 | 
2 | CCC1CCCCN1C(=O)CSc1nc2c(c(=O)n1C)SC(C)C2 (centres undefined) |  | 1470 nM (active)
3 | COC(=O)c1ccc(-n2cnc3ccccc32)nc1 | 0 | 
4 | O=C(CCN1CCN(C/C=C/c2ccccc2)CC1)Nc1ccccc1Cl | -27.3 | 
5 | Cc1ccc(OCC(=O)Nc2ccccc2C(=O)NC2CC2)cc1 | -22.2 | 
6 | O=C(NCc1ccco1)c1cnn2c(C(F)(F)F)cc(-c3ccco3)nc12 |  | 1650 nM (active)
7 | O=C(Nc1nc(-c2ccc(-c3ccccc3)cc2)cs1)c1cnccn1 | 58.2 | 
8 | O=C(COC(=O)c1ccccc1Cl)NC1CCCCCCC1 | 22.8 | 
9 | N#Cc1cccc(OC(=O)c2ccc3c(=O)n4c(nc3c2)CCC4)c1 | 47.2 | 
10 | O=C(NCCCN1CCOCC1)c1ccc(N2CCCC2)c([N+](=O)[O-])c1 | 486 | 
11 | COc1ccc(CS(=O)/C(Cl)=C(/Cl)C(=O)Nc2ccc(OC)nc2)cc1 (centres undefined) |  | 2940 nM (active)
12 | Cn1nc(C(F)(F)F)cc1-c1ccc(/C=C(\C#N)C(=O)c2cccc(C(F)(F)F)c2)s1 | 54.3 | 
13 | CN(C)C(=O)c1nc2ccc(Cl)cn2c1CNCc1cccc(OC(F)(F)F)c1 | -21 | 
14 | CCOc1ccc(C(C)=O)cc1COC(=O)CNC(=O)c1cccs1 | -25.3 | 
15 | Cc1[nH]c2ccccc2c1C(=O)CN1CCCC(C)C1 (centres undefined) | -14.5 | 
16 | CC1Cc2ccccc2N1S(=O)(=O)c1cccc(C(=O)NCC(c2ccco2)N2CCCC2)c1 (centres undefined) |  | 1850 nM (active)
17 | C#CCOCCOCCOCCNc1nc(N2CCN(C(=O)[C@H](C(C)C)n3cc(CCO)nn3)CC2)nc(N2CCN(C(=O)[C@H](C(C)C)n3cc(CCO)nn3)CC2)n1 | -0.171 | 
18 | COc1ccc(CCN2CNc3c(c(=O)n(C)c(=O)n3C)C2)cc1OC |  | 13100 nM (active)
19 | CCC(C)C(=O)Nc1ccccc1N1CCN(c2ccc(F)cc2)CC1 (centres undefined) | 14.6 | 
20 | COc1cc(C(=O)NCC(c2ccco2)N2CCCC2)ccc1OCc1ccccc1 (centres undefined) |  | 2620 nM (active)
21 | O=S(=O)(NC1CC1)c1ccc(F)c(F)c1 | 48.9 | 
22 | C[C@@H]1O[C@@H](OC[C@H]2O[C@@H](Oc3c(-c4ccc(O)cc4)oc4cc(O)cc(O)c4c3=O)[C@H](O)[C@@H](O)[C@@H]2O)[C@H](O)[C@H](O)[C@H]1O | 41.3 | 
23 | O=C(NCC(c1ccco1)N1CCc2ccccc2C1)c1ccccc1Cl (centres undefined) | -4.98 | 
24 | O=C(NNC(=O)C1CCCC1)c1ccc(F)cc1 | 9.74 | 
25 | CCCOC(=O)CC1C(=O)NCCN1Cc1ccc(F)cc1 (centres undefined) | 16.3 | 
26 | CC(/C=C/c1ccco1)=N/NC(=O)C1COc2ccccc2O1 (centres undefined) | -5.91 | 
27 | COc1cc(/C=C2\CCCc3c2nc2ccccc2c3C(=O)O)cc(Cl)c1O | -4.48 | 
28 | COc1ccc(CCNc2nc(C)cc(C)n2)cc1OC | 0 | 
29 | N#CCCN(C(=O)COC(=O)C1CCN(c2ccc(C(F)(F)F)cn2)CC1)c1ccc(F)cc1 | 5.52 | 
